Consider eight molecules from ChEMBL document CHEMBL1961873, “Compounds: GSK PKIS; Assays: Nanosyn kinase panel” (2012).

Experiment [1] addresses T1, Serine/threonine-protein kinase D2 (Homo sapiens) (UniProt Q9BZL6).
T1 sequence (whole entry): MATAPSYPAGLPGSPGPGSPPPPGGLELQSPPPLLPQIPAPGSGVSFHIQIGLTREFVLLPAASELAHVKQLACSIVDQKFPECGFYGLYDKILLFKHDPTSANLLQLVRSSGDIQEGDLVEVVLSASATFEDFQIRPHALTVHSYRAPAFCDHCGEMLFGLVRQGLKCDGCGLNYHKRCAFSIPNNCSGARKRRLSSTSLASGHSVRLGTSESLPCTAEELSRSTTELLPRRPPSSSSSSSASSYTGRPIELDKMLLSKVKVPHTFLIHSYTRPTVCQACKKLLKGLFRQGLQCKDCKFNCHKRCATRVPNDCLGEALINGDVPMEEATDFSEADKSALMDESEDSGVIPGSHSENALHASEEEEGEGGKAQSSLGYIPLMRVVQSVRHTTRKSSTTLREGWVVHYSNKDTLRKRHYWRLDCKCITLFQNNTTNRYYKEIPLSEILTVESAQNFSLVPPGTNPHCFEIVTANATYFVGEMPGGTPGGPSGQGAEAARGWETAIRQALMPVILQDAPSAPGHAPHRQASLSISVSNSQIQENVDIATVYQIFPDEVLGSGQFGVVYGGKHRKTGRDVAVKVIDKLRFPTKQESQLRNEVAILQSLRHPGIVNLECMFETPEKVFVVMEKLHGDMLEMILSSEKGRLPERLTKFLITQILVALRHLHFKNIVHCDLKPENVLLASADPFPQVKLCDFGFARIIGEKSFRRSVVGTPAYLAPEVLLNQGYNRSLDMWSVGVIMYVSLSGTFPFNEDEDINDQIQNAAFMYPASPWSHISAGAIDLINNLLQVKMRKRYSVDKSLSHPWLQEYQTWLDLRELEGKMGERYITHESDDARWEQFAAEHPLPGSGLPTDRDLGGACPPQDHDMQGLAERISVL
To be noted: at 1 µM.

Experiment [2] deals with T2, Serine/threonine-protein kinase D3 (Homo sapiens) (UniProt O94806).
T2 sequence (whole entry): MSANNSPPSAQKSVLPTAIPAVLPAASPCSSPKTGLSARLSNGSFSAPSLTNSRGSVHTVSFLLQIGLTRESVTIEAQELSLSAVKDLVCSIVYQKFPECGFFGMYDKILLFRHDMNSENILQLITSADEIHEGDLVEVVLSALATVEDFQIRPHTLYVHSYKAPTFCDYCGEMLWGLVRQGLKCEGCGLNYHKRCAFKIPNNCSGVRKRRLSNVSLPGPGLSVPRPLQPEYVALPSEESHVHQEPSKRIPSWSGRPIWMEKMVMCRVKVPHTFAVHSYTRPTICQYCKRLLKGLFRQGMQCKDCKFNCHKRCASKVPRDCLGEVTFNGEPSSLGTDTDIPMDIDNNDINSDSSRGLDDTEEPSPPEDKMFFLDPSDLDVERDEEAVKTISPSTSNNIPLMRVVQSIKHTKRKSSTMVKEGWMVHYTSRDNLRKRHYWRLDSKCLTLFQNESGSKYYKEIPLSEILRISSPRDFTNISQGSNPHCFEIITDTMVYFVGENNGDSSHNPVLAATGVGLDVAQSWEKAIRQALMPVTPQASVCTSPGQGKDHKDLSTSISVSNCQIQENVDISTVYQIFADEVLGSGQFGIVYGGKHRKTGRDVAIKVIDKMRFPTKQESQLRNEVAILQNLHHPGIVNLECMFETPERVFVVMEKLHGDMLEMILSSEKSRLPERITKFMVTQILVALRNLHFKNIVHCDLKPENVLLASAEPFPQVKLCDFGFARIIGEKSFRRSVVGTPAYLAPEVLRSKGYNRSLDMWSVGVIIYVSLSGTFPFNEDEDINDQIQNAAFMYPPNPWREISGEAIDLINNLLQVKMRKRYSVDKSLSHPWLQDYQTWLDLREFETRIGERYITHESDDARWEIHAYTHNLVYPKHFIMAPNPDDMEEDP
To be noted: at 0.1 µM.

For experiment [3], the target named is T2, Serine/threonine-protein kinase D3 (Homo sapiens). To be noted: at 1 µM.
For experiment [4], the target named is T3, cGMP-dependent protein kinase 1 (Homo sapiens) (UniProt Q13976).
T3 sequence (whole entry): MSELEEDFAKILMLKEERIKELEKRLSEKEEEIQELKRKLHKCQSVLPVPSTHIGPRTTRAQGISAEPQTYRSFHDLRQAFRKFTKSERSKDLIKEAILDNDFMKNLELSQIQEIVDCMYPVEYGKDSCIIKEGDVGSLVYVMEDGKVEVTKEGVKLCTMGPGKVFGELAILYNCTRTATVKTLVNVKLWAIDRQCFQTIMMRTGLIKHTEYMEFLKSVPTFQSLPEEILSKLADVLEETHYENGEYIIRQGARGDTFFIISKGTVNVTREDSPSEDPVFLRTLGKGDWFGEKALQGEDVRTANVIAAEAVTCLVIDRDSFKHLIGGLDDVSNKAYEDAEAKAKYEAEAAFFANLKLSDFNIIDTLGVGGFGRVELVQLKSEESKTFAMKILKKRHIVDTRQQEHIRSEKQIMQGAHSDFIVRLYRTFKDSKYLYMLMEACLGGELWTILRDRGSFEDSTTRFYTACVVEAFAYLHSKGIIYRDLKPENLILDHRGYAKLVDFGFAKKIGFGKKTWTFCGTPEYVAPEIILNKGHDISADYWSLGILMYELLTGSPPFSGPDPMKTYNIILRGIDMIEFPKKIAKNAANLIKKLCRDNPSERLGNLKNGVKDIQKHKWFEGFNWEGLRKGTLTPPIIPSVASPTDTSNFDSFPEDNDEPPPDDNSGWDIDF
Conditions: at 0.1 µM.

The target of experiment [5] is T3, cGMP-dependent protein kinase 1 (Homo sapiens). Conditions: at 1 µM.
For experiment [6], the target named is T4, cGMP-dependent protein kinase 2 (Homo sapiens) (UniProt Q13237).
T4 sequence (whole entry): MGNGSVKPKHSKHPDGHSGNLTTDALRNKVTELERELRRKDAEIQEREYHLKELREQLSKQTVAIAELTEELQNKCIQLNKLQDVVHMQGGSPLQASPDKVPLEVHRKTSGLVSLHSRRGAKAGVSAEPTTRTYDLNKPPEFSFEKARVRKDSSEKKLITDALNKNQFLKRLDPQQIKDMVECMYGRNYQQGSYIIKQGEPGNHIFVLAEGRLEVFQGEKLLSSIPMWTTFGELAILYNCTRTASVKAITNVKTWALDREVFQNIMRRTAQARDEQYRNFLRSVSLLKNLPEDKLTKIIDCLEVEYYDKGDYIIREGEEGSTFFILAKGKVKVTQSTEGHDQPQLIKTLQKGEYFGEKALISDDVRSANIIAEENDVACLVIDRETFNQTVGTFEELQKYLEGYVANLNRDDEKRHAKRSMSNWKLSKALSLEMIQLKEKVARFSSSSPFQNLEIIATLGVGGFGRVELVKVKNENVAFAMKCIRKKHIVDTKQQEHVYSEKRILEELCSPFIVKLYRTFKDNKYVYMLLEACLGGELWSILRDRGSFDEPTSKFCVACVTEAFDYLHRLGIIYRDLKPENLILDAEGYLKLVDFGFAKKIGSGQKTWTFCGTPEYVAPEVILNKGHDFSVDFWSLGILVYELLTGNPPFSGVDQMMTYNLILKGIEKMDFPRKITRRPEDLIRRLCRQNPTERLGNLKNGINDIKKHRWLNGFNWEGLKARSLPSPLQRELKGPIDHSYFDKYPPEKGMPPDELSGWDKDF
Conditions: at 0.1 µM.

Experiment [7] has as its target T4, cGMP-dependent protein kinase 2 (Homo sapiens). To be noted: at 1 µM.
The target in experiment [8] is T5, cAMP-dependent protein kinase catalytic subunit PRKX (Homo sapiens) (UniProt P51817).
T5 sequence (whole entry): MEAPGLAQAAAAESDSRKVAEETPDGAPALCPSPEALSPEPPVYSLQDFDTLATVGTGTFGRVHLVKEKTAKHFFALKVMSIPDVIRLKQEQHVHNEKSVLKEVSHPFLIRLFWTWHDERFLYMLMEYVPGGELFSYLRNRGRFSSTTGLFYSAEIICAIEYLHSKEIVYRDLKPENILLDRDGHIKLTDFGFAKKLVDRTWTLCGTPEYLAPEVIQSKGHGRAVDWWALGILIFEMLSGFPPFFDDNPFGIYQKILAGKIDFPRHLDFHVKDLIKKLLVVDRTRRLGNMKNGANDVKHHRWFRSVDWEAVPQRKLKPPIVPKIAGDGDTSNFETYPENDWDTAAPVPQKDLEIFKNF
Conditions: at 0.1 µM.

Experiment [9] deals with T5, cAMP-dependent protein kinase catalytic subunit PRKX (Homo sapiens). Conditions: at 1 µM.
Experiment [10] addresses Rho-associated protein kinase 1 (Homo sapiens) (UniProt Q13464). Conditions: at 0.1 µM.

Sequence of Rho-associated protein kinase 1 (Homo sapiens) (Q13464 2-1354 limits assumed): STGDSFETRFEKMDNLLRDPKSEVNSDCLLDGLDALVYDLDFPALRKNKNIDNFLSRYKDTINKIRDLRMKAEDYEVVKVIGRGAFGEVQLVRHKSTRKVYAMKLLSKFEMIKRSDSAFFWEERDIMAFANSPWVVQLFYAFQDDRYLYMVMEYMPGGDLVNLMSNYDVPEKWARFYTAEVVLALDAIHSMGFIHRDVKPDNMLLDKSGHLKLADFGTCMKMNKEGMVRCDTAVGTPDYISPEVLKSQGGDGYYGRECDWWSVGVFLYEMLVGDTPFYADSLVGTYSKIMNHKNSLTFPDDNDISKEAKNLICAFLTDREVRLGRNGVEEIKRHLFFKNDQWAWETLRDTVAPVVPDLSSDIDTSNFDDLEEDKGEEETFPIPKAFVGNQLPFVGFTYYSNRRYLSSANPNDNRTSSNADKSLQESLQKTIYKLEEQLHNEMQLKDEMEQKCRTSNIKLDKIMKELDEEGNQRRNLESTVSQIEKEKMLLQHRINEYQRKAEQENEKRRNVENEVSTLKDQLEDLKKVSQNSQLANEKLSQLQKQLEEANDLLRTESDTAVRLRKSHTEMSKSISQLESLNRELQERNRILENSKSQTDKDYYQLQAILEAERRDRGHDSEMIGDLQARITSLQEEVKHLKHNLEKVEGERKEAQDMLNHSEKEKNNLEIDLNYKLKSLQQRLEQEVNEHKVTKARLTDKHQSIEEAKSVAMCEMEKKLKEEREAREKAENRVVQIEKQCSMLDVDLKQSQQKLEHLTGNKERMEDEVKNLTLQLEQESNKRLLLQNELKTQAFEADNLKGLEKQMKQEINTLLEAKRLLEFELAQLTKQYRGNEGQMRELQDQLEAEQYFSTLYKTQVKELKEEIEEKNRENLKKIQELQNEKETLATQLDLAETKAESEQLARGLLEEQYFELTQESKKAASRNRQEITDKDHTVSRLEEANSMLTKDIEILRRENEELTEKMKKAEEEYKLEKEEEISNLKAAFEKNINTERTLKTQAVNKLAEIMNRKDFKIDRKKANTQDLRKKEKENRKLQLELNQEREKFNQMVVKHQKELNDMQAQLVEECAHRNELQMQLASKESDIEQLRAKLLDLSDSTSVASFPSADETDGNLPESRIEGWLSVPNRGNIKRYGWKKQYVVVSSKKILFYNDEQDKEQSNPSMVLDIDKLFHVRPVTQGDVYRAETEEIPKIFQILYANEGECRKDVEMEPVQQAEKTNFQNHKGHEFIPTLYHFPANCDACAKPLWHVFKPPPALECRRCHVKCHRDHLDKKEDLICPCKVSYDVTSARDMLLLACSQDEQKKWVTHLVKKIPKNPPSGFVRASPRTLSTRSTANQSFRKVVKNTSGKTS

`Fc1cccc(COc2ccc(Nc3ncnc4sc(-c5cccs5)cc34)cc2Cl)c1`: the inhibition (commonly the drop in the measured response relative to a control, in per cent) is -1.2% in experiment [1]; -0.65% in experiment [2]; -0.35% in [3]; 1.57% in [4]; 1.96% in experiment [5]; 0.03% in experiment [6]. Also, the inhibition in [7] was determined as 0.73%; in experiment [8] it was 0.64%; in experiment [9], 0.87%; in [10], 1.73%.
With `Nc1nc(-c2ccc3c(c2)C(=Cc2cc(Br)c(O)c(Br)c2)C(=O)N3)cs1`, the inhibition is -1.39% in experiment [1]; -1.58% in experiment [2]; -1.34% in experiment [3]; 0.42% in experiment [4]; 1.43% in [5]; -0.63% in experiment [6]. In addition, the inhibition is 1.49% in [7], -0.49% in experiment [8], 0.42% in experiment [9] and -0.08% in experiment [10].
Turning to `COc1ccc(-c2ccncc2)cc1C(N)=O`, the inhibition is 5.71% in [1]; 5.67% in experiment [2]; 11.1% in experiment [3]; 4.34% in [4]; 13.7% in [5]; 2.97% in experiment [6]. Further, the inhibition amounted to 17% in [7], 2.9% in experiment [8], 3.27% in experiment [9] and 2.65% in experiment [10].
Consider `c1cnn2ncc(-c3ccnc(Nc4ccc5c(c4)OCCO5)n3)c2c1`, for which the inhibition turned out to be 38.2% in experiment [1]; 7.82% in experiment [2]; 50.5% in experiment [3]; 4.87% in experiment [4]; 18.9% in [5]; 1.98% in experiment [6]. In addition, the inhibition in [7] was 8.51%; in experiment [8] it was 1.25%; in experiment [9], 2.29%; in [10], 1.28%.
On to `O=C1NC(=O)C(c2ccccc2Cl)=C1Nc1cccc(O)c1`, for which the inhibition was found to be 2.71% in experiment [1]; 2.73% in [2]; 2.86% in experiment [3]; 2.17% in experiment [4]; 3.29% in [5]; 1.54% in [6]. Besides, the inhibition in experiment [7] is 4.57%; in [8], 2.14%; in experiment [9], 4.07%; in experiment [10], 3.29%.
`Cc1ccc(NC(=O)c2ccnc(N3CCCC3)c2)cc1-c1ccc(C(=O)NCC2CC2)cc1`: the inhibition in [1] worked out at 9.48%; in experiment [2], 3.21%; in experiment [3], 10.1%; in experiment [4] it was 2.12%; in experiment [5], 6.39%; in experiment [6] it was 3.92%. Further, the inhibition stood at 6.54% in [7], 1.47% in experiment [8], 2.53% in experiment [9] and 10% in experiment [10].
As for `COc1ccc2cc(-c3c(-c4ccncc4)nc(-c4ccc([S+](C)[O-])cc4)n3C)ccc2c1` (stereo not given), the inhibition worked out at 4.99% in experiment [1]; 3.54% in experiment [2]; 4.91% in experiment [3]; 1.31% in experiment [4]; 4.18% in experiment [5]; 2.83% in experiment [6]. For the same molecule, the inhibition was 4.08% in experiment [7], 1.36% in experiment [8], -0.32% in [9] and 0.49% in [10].
As for `CC(C)=Cc1cccc2c1/C(=N/Nc1ccc(S(N)(=O)=O)cc1)C(=O)N2`, the inhibition came to 12.2% in experiment [1]; 1.39% in experiment [2]; 8.68% in experiment [3]; 1.14% in [4]; 4.69% in experiment [5]; 1.13% in experiment [6]. Moreover, the inhibition in experiment [7] was found to be 7.29%; in experiment [8], 1.11%; in experiment [9], 1.36%; in experiment [10], 1.3%.
